Activity calls are given as the source filed them. Rule for the calls: active = hit-call score of the fitted dose curve at least 0.9, where 1 is the maximum; inactive = score below 0.9.
Experiments:
[1] = read-out: Urokinase-type plasminogen activator receptor (uPAR), PLAUR (gene 5329); assay: BSK_4H_uPAR: BioMAP Diversity Plus: 4H Assay for Urokinase-type plasminogen activator receptor (uPAR) Biomarker Activity (AID 2283030); settings: primary human endothelial cells (HUVEC); actives raise or lower the signal
Method in brief: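 Endpoint derived via bidirectional curve fitting against DMSO baseline; readout was ELISA detection of uPAR on umbilical vein endothelial cells at 24 h post-treatment, with SRB-stained parallel cultures assessing cytotoxicity.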

[2] = read-out: Vascular endothelial growth factor receptor 2 (Homo sapiens) (UniProt P35968); assay: BSK_4H_VEGFRII: BioMAP Diversity Plus: 4H Assay for Vascular endothelial growth factor receptor 2 (VEGFR2) Biomarker Activity (AID 2283031); settings: primary human endothelial cells (HUVEC); actives raise or lower the signal
Method in brief: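 In this multiplexed HUVEC system, biomarker ELISA was performed after 24 h chemical exposure. Parallel SRB staining (TCA fixation, 560 nm) tracked cytotoxicity; DMSO served as baseline.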

[3] = read-out: Vascular cell adhesion molecule 1 (VCAM1), VCAM1 (gene 7412); assay: BSK_4H_VCAM1: BioMAP Diversity Plus: 4H Assay for Vascular cell adhesion molecule 1 (VCAM1) Biomarker Activity (AID 2283033); settings: primary human endothelial cells (HUVEC); actives raise or lower the signal;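 note: cell-surface VCAM-1 protein measured by ELISA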
Method in brief: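 ELISA read-out of VCAM-1 on human umbilical vein endothelium 24 hours after chemical dosing; gain or loss of signal was fitted relative to DMSO, with sulforhodamine B staining of parallel cultures flagging overt cytotoxicity.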

[4] = read-out: Interferon-gamma inducible Protein 10 (IP10), CXCL10 (gene 3627); assay: BSK_BE3C_IP10: BioMAP Diversity Plus: BE3C Assay for Interferon-gamma inducible Protein 10 (IP10) Biomarker Activity (AID 2283034); settings: primary human bronchial epithelial cells; actives raise or lower the signal
Method in brief: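 Chemical is dosed onto human lung bronchial epithelial primary cells, cultures are incubated 24 h, and IP-10 is then quantified by ELISA. Gain or loss of signal is fitted in both directions relative to DMSO.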

[5] = read-out: Monokine induced gamma interferon (MIG), CXCL9 (gene 4283); assay: BSK_BE3C_MIG: BioMAP Diversity Plus: BE3C Assay for Monokine induced gamma interferon (MIG) Biomarker Activity (AID 2283035); settings: primary human bronchial epithelial cells; actives raise or lower the signal;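 note: MIG protein measured by ELISA in BE3C cultures after 24 h of dosing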
Method in brief: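 MIG level was determined by ELISA after 24 h chemical treatment of primary human bronchial epithelial cells. Values were fitted bidirectionally with DMSO as the negative control and activity baseline.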

[6] = read-out: Transforming growth factor beta 1 (TGFb1), TGFB1 (gene 7040); assay: BSK_BE3C_TGFb1: BioMAP Diversity Plus: BE3C Assay for Transforming growth factor beta 1 (TGFb1) Biomarker Activity (AID 2283036;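 note: TGF-b1 protein level measured by ELISA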); settings: primary human bronchial epithelial cells; actives raise or lower the signal
Method in brief: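 Primary human lung bronchial epithelial cells; compound exposure 24 h; TGF-b1 by ELISA; bidirectional fit, DMSO baseline. Parallel SRB total-protein staining for cytotoxicity.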

[7] = read-out: Plasminogen activator inhibitor-1 (PAI1), SERPINE1 (gene 5054); assay: BSK_BE3C_PAI1: BioMAP Diversity Plus: BE3C Assay for Plasminogen activator inhibitor-1 (PAI1) Biomarker Activity (AID 2283037); settings: primary human bronchial epithelial cells; actives raise or lower the signal
Method in brief: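 Primary human lung bronchial epithelial cells; chemical dosing; 24 h; PAI-1 measured by ELISA; bidirectional fit referenced to DMSO as negative control.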

[8] = read-out: urokinase plasminogen activator (uPA), PLAU (gene 5328); assay: BSK_BE3C_uPA: BioMAP Diversity Plus: BE3C Assay for urokinase plasminogen activator (uPA) Biomarker Activity (AID 2283038); settings: primary human bronchial epithelial cells; actives raise or lower the signal;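 note: uPA protein level quantified by ELISA in cell cultures; uPA read one day after compound addition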
Method in brief: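 Using confluent primary human lung bronchial epithelial cultures, we dosed chemicals, waited 24 h, then ran a uPA ELISA, fitting bidirectionally against DMSO.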

[9] = read-out: Urokinase-type plasminogen activator receptor (uPAR), PLAUR (gene 5329); assay: BSK_BE3C_uPAR: BioMAP Diversity Plus: BE3C Assay for Urokinase-type plasminogen activator receptor (uPAR) Biomarker Activity (AID 2283039); settings: primary human bronchial epithelial cells; actives raise or lower the signal;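 note: uPAR protein level measured by ELISA on the cells; cells exposed to compound for one day before measurement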
Method in brief: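 Human bronchial epithelial primary cells; chemical exposure 24 h; uPAR by ELISA; bidirectional fit vs DMSO control.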

[10] = read-out: Interleukin-6 (IL6), IL6 (gene 3569); assay: BSK_CASM3C_IL6: BioMAP Diversity Plus: CASM3C Assay for Interleukin-6 (IL6) Biomarker Activity for (AID 2283040); settings: primary human coronary artery smooth muscle cells; actives raise or lower the signal
[11] = read-out: Tissue plasminogen activator (tPA), PLAT (gene 5327); assay: BSK_BE3C_tPA: BioMAP Diversity Plus: BE3C Assay for Tissue plasminogen activator (tPA) Biomarker Activity (AID 2283041); settings: primary human bronchial epithelial cells; actives raise or lower the signal;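 note: tPA level quantified by ELISA one day after compound addition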
Method in brief: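 Primary human lung bronchial epithelial cultures receive test chemical; after 24 h, tPA is quantified by ELISA, and gain or loss of signal is fitted bidirectionally relative to DMSO baseline.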

[12] = read-out: Interleukin-8 (IL8), CXCL8 (gene 3576); assay: BSK_CASM3C_IL8: BioMAP Diversity Plus: CASM3C Assay for Interleukin-8 (IL8) Biomarker Activity (AID 2283042); settings: primary human coronary artery smooth muscle cells; actives raise or lower the signal;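 note: IL-8 protein level quantified by ELISA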
[13] = read-out: Human Leukocyte Antigen - DR isotype (HLADR), HLA-DRA (gene 3122); assay: BSK_CASM3C_HLADR: BioMAP Diversity Plus: CASM3C Assay for Human Leukocyte Antigen - DR isotype (HLADR) Biomarker Activity (AID 2283043); settings: primary human coronary artery smooth muscle cells; actives raise or lower the signal;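 note: cell-surface HLA-DR protein level quantified by ELISA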
[14] = read-out: Macrophage colony-stimulating factor (MCSF), CSF1 (gene 1435); assay: BSK_CASM3C_MCSF: BioMAP Diversity Plus: CASM3C Assay for Macrophage colony-stimulating factor (MCSF) Biomarker Activity (AID 2283044); settings: primary human coronary artery smooth muscle cells; actives raise or lower the signal;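 note: M-CSF protein amount quantified by ELISA after 24 h exposure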
[15] = read-out: Low-density lipoprotein receptor (LDLR), LDLR (gene 3949); assay: BSK_CASM3C_LDLR: BioMAP Diversity Plus: CASM3C Assay for Low-density lipoprotein receptor (LDLR) Biomarker Activity (AID 2283045); settings: primary human coronary artery smooth muscle cells; actives raise or lower the signal;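 note: LDLR protein level on the cell surface quantified by ELISA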
[16] = read-out: Monocyte Chemoattractant Protein-1 (MCP1), CCL2 (gene 6347); assay: BSK_CASM3C_MCP1: BioMAP Diversity Plus: CASM3C Assay for Monocyte Chemoattractant Protein-1 (MCP1) Biomarker Activity (AID 2283046); settings: primary human coronary artery smooth muscle cells; actives raise or lower the signal;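 note: MCP-1 level quantified by ELISA 24 h after dosing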
[17] = BSK_CASM3C_Proliferation: Cell Proliferation Assessment in the BioMAP Diversity Plus: CASM3C Assay (AID 2283047); settings: primary human coronary artery smooth muscle cells;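 note: sulforhodamine B total protein stain as relative cell number at 560 nm; sub-confluent cells exposed 48 h before staining; fitted both ways against DMSO so gain or loss of cell number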
[18] = read-out: Monokine induced gamma interferon (MIG), CXCL9 (gene 4283); assay: BSK_CASM3C_MIG: BioMAP Diversity Plus: CASM3C Assay for Monokine induced gamma interferon (MIG) Biomarker Activity (AID 2283048); settings: primary human coronary artery smooth muscle cells; actives raise or lower the signal;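 note: MIG protein level measured by ELISA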
[19] = read-out: serum amyloid A (SAA), SAA1 (gene 6288); assay: BSK_CASM3C_SAA: BioMAP Diversity Plus: CASM3C Assay for serum amyloid A (SAA) Biomarker Activity (AID 2283049); settings: primary human coronary artery smooth muscle cells; actives raise or lower the signal;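 note: SAA protein level quantified by ELISA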
[20] = read-out: Human Leukocyte Antigen - DR isotype (HLADR), HLA-DRA (gene 3122); assay: BSK_BE3C_HLADR: BioMAP Diversity Plus: BE3C Assay for Human Leukocyte Antigen - DR isotype (HLADR) Biomarker Activity (AID 2283032); settings: primary human bronchial epithelial cells; actives raise or lower the signal
Method in brief: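 ELISA read-out of HLA-DR on human lung bronchial epithelial primary cells, measured 24 h post-dosing. Both increases and decreases were scored relative to DMSO vehicle.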

Measured: outcome

Nc1ccc(Cl)cc1
not listed: [20]
inactive: all other assays above

O=S(=O)(F)C(F)(F)C(F)(F)C(F)(F)C(F)(F)C(F)(F)C(F)(F)C(F)(F)C(F)(F)F
not listed: [6]
inactive: all other assays above

CN(C)C(=O)Cl
inactive: all assays above

O=C(O)C(F)(F)OC(F)(F)C(F)(F)OC(F)(F)C(=O)O
not listed: [6]
inactive: all other assays above

c1cc2c3c(cccc3c1)CC2
not listed: [20]
inactive: all other assays above

CCOP(=S)(OCC)SCS(=O)(=O)CC
inactive: all assays above

CCC(C)(C)c1ccc(O)cc1
not listed: [20]
inactive: all other assays above

— PubChem BioAssay (EPA / NIEHS)
